Here are results for 23 compounds from PubChem BioAssay.

A number with no mark means an inactive call. The rule behind the calls is not given here.

One may read the inhibition as how much of the control response was suppressed.

The target of this experiment is Pantothenate synthetase (Mycobacterium tuberculosis (strain ATCC 25618 / H37Rv)) (UniProt P9WIL5). In words: Recombinant Mtb pantothenate synthetase (PanC) inhibitors, coupled enzyme, confirmatory (AID 375).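 Note: 0% = full reaction with vehicle and 100% = no enzyme background.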 As to conditions: coupled enzyme assay; at 10 µM, stronger effect = higher value.
Sequence of Pantothenate synthetase (Mycobacterium tuberculosis (strain ATCC 25618 / H37Rv)) (P9WIL5 whole entry, looked up): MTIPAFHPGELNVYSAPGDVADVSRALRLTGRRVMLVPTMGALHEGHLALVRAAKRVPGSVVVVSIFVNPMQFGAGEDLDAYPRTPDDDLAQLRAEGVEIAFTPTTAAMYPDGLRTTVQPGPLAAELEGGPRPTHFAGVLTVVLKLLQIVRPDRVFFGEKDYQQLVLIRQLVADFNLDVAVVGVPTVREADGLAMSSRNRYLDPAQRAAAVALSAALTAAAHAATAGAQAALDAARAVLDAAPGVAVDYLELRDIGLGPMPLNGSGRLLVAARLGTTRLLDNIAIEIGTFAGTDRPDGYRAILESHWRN
As to `CCOC(=O)Cc1nnc(NC(=O)c2ccccc2OCC)s1`, the inhibition is 0%.
The figure for `CC(C)C1N=C2c3ccccc3N=C(SCc3cc(=O)n4ccccc4n3)N2C1=O` (stereo not drawn) is 6%.
In the case of `CCN(CC)Cc1c(C(=O)OC)nnn1-c1nonc1N` it was 0%; in that of `COc1ccc(-c2nnc(SCC(=O)Nc3cc(C)on3)n2C)cc1OC`, 5%.
The figure for `CCOc1cc(C2c3c(n[nH]c3C)C(=O)N2c2ccc(Br)cc2)ccc1O` (stereo not drawn) is 0%.
For the compound `O=C(Nc1cccc2ccccc12)c1cnccn1`, the inhibition is 0%.
The figure for `COc1cccc(NC(=O)CSc2nnc(Cc3cccn3C)n2-c2ccc(F)cc2)c1` is 4%; for `CCN(c1c(C)n(C)n(-c2ccccc2)c1=O)S(C)(=O)=O` it is 5%.
In the case of `O=C1c2cccnc2C(=O)N1c1cccc(-c2nc3ccccc3o2)c1` it was 3%; in that of `O=c1[nH]c2cccnc2n1Cc1ccco1`, 0%; in that of `COc1ccccc1NC(=O)CSc1nnc(CC(=O)Nc2ccccc2)n1C`, 6%.
The figure for `CCCC(OC(=O)CN1C(=O)COc2ccccc21)C(=O)NC1CCCC1` (stereo not drawn) is 0%; for `Cc1ccccc1CSc1nnc(C)c(=O)[nH]1` it is 0%.
For the compound `CCCOc1ccc(NC2=CC(=O)CC(C)(C)C2)cc1`, the inhibition was 0%.
The figure for `Cc1ccc(C)c2[nH]c(=O)c(CCNC(=O)c3ccc(Br)o3)cc12` is 0%; for `OCc1nc2ccccc2n1CCCOc1ccccc1` it is 0%; for `Cc1nc2ccc(F)cc2cc1C(=O)NCC1CCCO1` (stereo not drawn) it is 0%.
The figure for `Cc1c(/C(O)=C2/C(=O)C(=O)N(CCN3CCOCC3)C2c2cccs2)cnn1-c1ccccc1` (stereo not drawn) is 8%; for `CCCn1c(OC)nc2c1c(=O)n(C)c(=O)n2C` it is 0%; for `O=S1(=O)CCN2C(=N1)SC1=C2CCN(Cc2ccccc2)C1` it is 2%.
The figure for `COc1ccc(OCc2nc(N)nc(Nc3cccc(C)c3C)n2)cc1` is 1%.
Turning to `O=C(NCc1cccs1)C1CC(c2ccccc2O)=NO1` (stereo not drawn), the inhibition was 5%.
In the case of `CCOC(=O)c1ccccc1NC(=O)CSc1nccn1C` it was 0%.
